Tau fluor counter = counter-screen for tau fibril formation inhibitors; Potency, µM (highest dose often 57.7 µM); 280,000 compounds, 0.93% hits; tau K18 P301L Alexa594 fluorescence, heparin fibrillization; also: nearly all actives have a fitted effect of over 55% in size
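Human K18 P301L tau (15 uM unlabeled plus 0.24 uM Alexa 594-labeled, final) in 100 mM sodium acetate pH 7 was mixed with compound and 20 uM heparin and incubated 6 hr at 37 C.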
PNC assembly inh = perinucleolar compartment assembly inhibition; activity change (PNC), negative = inhibition, % at 10 µM; PC3M PTB-GFP, PNC prevalence imaging, 16 h; stronger effect = lower value; 140,000 compounds, 3.1% hits;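 active = readout at or below -70, meaning at least 70% loss of cells showing the perinucleolar compartment, a nuclear body marking cancer cells; inconclusive = readout between -30 and a set limit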
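Read-out is percentage of cells bearing a perinucleolar compartment, from automated 20x imaging of fixed, Hoechst-stained PC3M PTB-GFP cells. Cells were seeded 4 h, then exposed 16 h to compound (23 nl of library stock) in duplicate plates.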
Tau fibril FP = inhibitors of human tau fibril formation; K18 P301L tau heparin fibrillization, Alexa594 FP, 6 h; 280,000 compounds, 0.39% hits; P10636; AID 1468; Potency, µM (doses to about 57.7 µM), hits mostly inhibitors; also: nearly all actives have a fitted effect of over 55% in size
Target sequence (P10636 561-689 P618L limits assumed): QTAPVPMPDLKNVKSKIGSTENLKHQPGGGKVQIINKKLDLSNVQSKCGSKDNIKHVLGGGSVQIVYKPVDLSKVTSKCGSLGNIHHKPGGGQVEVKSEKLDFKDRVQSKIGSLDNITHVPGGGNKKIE
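K18 P301L tau (15 uM unlabeled/0.24 uM Alexa 594-labeled, final) + compound + heparin 20 uM final; 100 mM NaOAc pH 7; 6 hr 37 C; ThT 30 uM final added, 1 hr RT; FP ex 555/em 632 nm.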
Tau ThT inhib = inhibitors of human tau fibril formation, thioflavin T binding | P10636 | recombinant tau K18 P301L, heparin-induced fibrillization, ThT fluorescence | Potency, µM (highest dose often 57.4 µM), usual class: inhibitors | 270,000 compounds, 2.1% hits; also: nearly all actives have a fitted effect of over 55% in size
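Fibril formation assay: tau K18 P301L at 15 uM with trace Alexa 594 label, heparin inducer 20 uM, pH 7 sodium acetate buffer, 37 C for 6 hr; endpoint ThT signal.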
TRb-SRC2 inh = disrupts binding of human TR beta to SRC2. Potency, µM (doses to about 106 µM), most hits filed as inhibitors. P10828. 280,000 compounds, 0.065% hits. AID 1469. TRbeta-SRC2 peptide binding, fluorescence polarization; receptor liganded with 1 µM T3; also: nearly all actives have a fitted effect of over 50% in size
Target sequence (P10828 whole entry, looked up): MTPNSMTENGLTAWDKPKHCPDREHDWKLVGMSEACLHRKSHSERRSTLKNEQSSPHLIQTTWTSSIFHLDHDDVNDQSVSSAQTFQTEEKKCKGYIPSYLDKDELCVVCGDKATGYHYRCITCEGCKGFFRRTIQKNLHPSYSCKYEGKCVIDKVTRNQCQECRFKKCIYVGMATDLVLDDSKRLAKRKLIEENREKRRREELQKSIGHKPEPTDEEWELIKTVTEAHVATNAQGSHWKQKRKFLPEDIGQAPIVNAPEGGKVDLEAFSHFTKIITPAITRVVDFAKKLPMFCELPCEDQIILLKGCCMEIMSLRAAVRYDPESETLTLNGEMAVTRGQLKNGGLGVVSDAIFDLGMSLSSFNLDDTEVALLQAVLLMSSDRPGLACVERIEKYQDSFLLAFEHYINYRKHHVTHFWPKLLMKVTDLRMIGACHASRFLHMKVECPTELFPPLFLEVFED
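Fluorescence polarization of 20 nM Texas Red SRC2 peptide with 0.6 uM human TRb ligand-binding domain, in Tris buffer with 1uM T3 and 5% DMSO. Incubated 5 hr ambient; normalized to unbound and bound controls.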
TR SRC2 fluor cs = counter-screen for TRb-SRC2 inhibitors: fluorescence interference; TRb/SRC2 Texas Red total fluorescence interference; Potency, µM (series often up to 106 µM); 280,000 compounds, 0.29% hits; AID 1479; active = well fitted curve in either direction with a large enough effect; inconclusive = small, poorly fitted or top-dose-only effect
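Flags fluorescent or light-absorbing compounds by total fluorescence, S + 2P, at 555 nm excitation and 632 nm emission. Mixture: 20 nM Texas Red SRC2 peptide, 0.6 uM human TRb LBD, 1 uM T3, 5% DMSO; compound exposure 5 h at ambient temperature.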
Each line names hits and unclear results; the compound was inactive in the other large screens; [ ] = dose if it differs, or a comment. This is a sample that favours compounds with a hit; in the whole collection about 4.6% have one here. Unless noted, calls follow the shape of the dose curve; as a rule, active = well fitted curve in the direction sought with a large enough effect; inconclusive = small, poorly fitted or top-dose-only effect, or another doubt; inactive = no such curve, though single readings can be large; an effect the other way counts as inactive or inconclusive.

Cc1ccc(OCCNc2cc(N3CCN(CCO)CC3)ccc2[N+](=O)[O-])cc1C	Tau fluor counter inconclusive, Tau ThT inhib 16µM
Cc1cccc(N=Nc2ccc(O)c3ncccc23)c1	PNC assembly inh inconclusive, Tau fibril FP inconclusive, Tau ThT inhib 2µM
Cc1cc2c(ncn2C)c(NS(=O)(=O)c2ccccc2Cl)c1C	PNC assembly inh -83
O=C1c2ccccc2NC(c2ccco2)N1O (stereo not given)	PNC assembly inh inconclusive
N=C1/C(=C\c2ccc(-c3cc(Cl)cc(Cl)c3)o2)C(=O)N=C2SC=C(c3ccccc3)N12	Tau ThT inhib 4µM
O=Cc1cccn1-c1ccc(O)cc1	none (no result: PNC assembly inh)
CC1=NNC(=O)C1CC(=O)N/N=C/c1sccc1C (stereo not given)	none (no result: PNC assembly inh, Tau ThT inhib)
NC(N)=NCCC[C@H](NC(=O)OCc1ccccc1)C(=O)O	none
O=C1C=C(Nc2ccccc2)C(=O)c2ccccc21	Tau ThT inhib inconclusive (no result: PNC assembly inh)
CCn1c(SCC(=O)Nc2cccc(C)c2)nc2c(c1=O)SC(C)C2 (stereo not given)	none
Cc1nc(CSc2nsc(/C=C/N(C)C)c2C#N)cs1	Tau fluor counter inconclusive, Tau ThT inhib 25µM (no result: PNC assembly inh)
CC1=CC(=NOC(=O)/C=C/c2ccccc2)C=C(C)C1=O	Tau fibril FP inconclusive, Tau ThT inhib 22µM
Cc1cc(NS(=O)(=O)c2ccc(NC(=O)c3ccccc3F)cc2)nc(C)n1	none (no result: PNC assembly inh)
C=CCNC(=O)c1ccccc1NC(=O)c1ccccc1SC	none (no result: PNC assembly inh)
CCn1c(CNc2ccc(F)cc2)nnc1SCC(=O)OC1CCCCC1	PNC assembly inh -114
CCCN1C/C(=C/c2ccc3c(c2)OCO3)C(=O)/C(=C/c2ccc3c(c2)OCO3)C1	Tau fibril FP inconclusive, Tau ThT inhib 22µM
C/C(=N\NC(=O)c1cnccn1)c1ccc([N+](=O)[O-])cc1	Tau ThT inhib inconclusive (no result: PNC assembly inh)
Cc1ccc(NC2=C(NCCO)C(=O)c3ccccc3C2=O)cc1	Tau fluor counter inconclusive, Tau fibril FP inconclusive, Tau ThT inhib 22µM
CC1=C(C)/C(=N\OC(=O)/C=C/c2ccccc2)C=CC1=O	Tau fibril FP inconclusive, Tau ThT inhib 13µM
Cc1ccccc1NC(=O)c1ccccc1NC(=O)CCC(=O)O	PNC assembly inh -109
O=C1/C(=C\c2ccco2)SC(=S)N1C1CCS(=O)(=O)C1 (stereo not given)	Tau fluor counter inconclusive, Tau fibril FP inconclusive, Tau ThT inhib 25µM (no result: PNC assembly inh)
Cc1ccc(S(=O)(=O)N2CCC(=O)N(CCOCc3cccc(C(F)(F)F)c3)CC2)cc1	PNC assembly inh -81.3
CCOC(=O)C1Cn2c(nc3c(c2=O)C(C)(C)Cc2ccccc2-3)S1 (stereo not given)	none
CC(C)(C)C(=O)c1sc(Nc2ccccc2)nc1N	Tau fluor counter inconclusive, Tau ThT inhib inconclusive
COc1ccc(NC(=O)N2CCCC(CNS(=O)(=O)c3cccs3)C2)c(C)c1 (stereo not given)	none (no result: PNC assembly inh)
C=CCn1c(-c2ccc(Cl)cc2)cnc1SC(C)C(N)=O (stereo not given)	none (no result: PNC assembly inh)
CCOc1ccc2nc(/N=C/c3c(C)[nH]n(-c4ccc(C)cc4)c3=O)sc2c1	Tau ThT inhib inconclusive
Cc1c(C(=O)OCC(C)C)[nH]c2c1C(=O)CC(c1cccs1)C2 (stereo not given)	PNC assembly inh -88
COc1ccccc1OCCNC(=O)c1cc(SC)ccc1Cl	PNC assembly inh -113
O=C(CN1c2ccccc2Sc2ccccc21)NNC(=S)Nc1ccc(Cl)cc1	none (no result: Tau fluor counter, PNC assembly inh, Tau fibril FP, Tau ThT inhib)
COc1ccc(N2C(=O)CC(NCCNc3ccc([N+](=O)[O-])cn3)C2=O)cc1 (stereo not given)	PNC assembly inh -100
COc1ccc(S(=O)(=O)N2CCN(c3ccccn3)CC2)cc1[N+](=O)[O-]	none (no result: PNC assembly inh)
Cc1ccccc1NC(=S)N1CCCC(c2nc3ccccc3[nH]2)C1 (stereo not given)	none (no result: PNC assembly inh)
CC(=O)NS(=O)(=O)c1cccnc1Nc1cccc(Cl)c1	none
Cc1cccc(OCC(=O)Nc2ccc3nc(Nc4cccc(C(F)(F)F)c4)cc(C)c3c2)c1	Tau fluor counter inconclusive, TR SRC2 fluor cs inconclusive (no result: PNC assembly inh)
CCOC(=O)CSc1nc2c(sc3ccccc32)c(=O)n1CCO	none (no result: PNC assembly inh)
COc1ccc(-c2nc(C)sc2CC(=O)O)cc1	PNC assembly inh -100
Cn1c(SCC(=O)NCc2cccs2)nnc1-c1ccco1	none
O=C1C=C(Nc2ccccc2)c2ccccc2C1=O	Tau ThT inhib inconclusive (no result: PNC assembly inh)
CC1(C(=O)NC2CCCC2)CCC(=O)N1Cc1ccccc1Cl (stereo not given)	PNC assembly inh -88
CCOc1cc(/C=N/Nc2nc(=O)[nH]nc2C)ccc1O	none (no result: PNC assembly inh)
CNc1sc(C(=O)c2ccccc2F)c(N)c1-c1nc2ccccc2s1	Tau fluor counter 11.2µM[quencher], Tau ThT inhib 7.94µM
Cc1ccc(CSc2nnc3c(n2)OC2(Nc4ccccc4-3)C(=O)Nc3ccc(F)cc32)cc1 (stereo not given)	Tau fluor counter inconclusive, Tau fibril FP inconclusive, Tau ThT inhib 28µM
Cn1c(=O)cc(SCC(=O)NCCCN2CCOCC2)c2ccc(Cl)cc21	none
CCn1c(CNC(=O)COc2ccc(C(C)C)cc2)nnc1SCC(=O)Nc1ccc(F)cc1	none
CCC(CO)N=CC1=C(O)C(C(=O)c2ccccc2)CCC1=O (stereo not given)	none
CCC(=O)N1CCc2cc(S(=O)(=O)NCc3ccc(C)cc3)ccc21	Tau fibril FP inconclusive (no result: PNC assembly inh)
Cc1ccc(/C=N/NC(=O)c2cccc(S(=O)(=O)Nc3ccccc3Cl)c2)o1	none
CC(C)N(C)CCOC(=O)/C=C/c1ccccc1	none
Cc1ccc(NC(=S)c2nc3ccccc3[nH]2)c(C)c1	Tau fluor counter inconclusive, Tau ThT inhib inconclusive
CC12CC3(C)CC(C)(C1)CC(C(=O)NC(=S)N1CCOCC1)(C2)C3	PNC assembly inh inconclusive
COc1ccc(NC(=O)CN2C(=O)CC(c3ccc(C)c(C)c3)=Nc3ccccc32)cc1OC	Tau fluor counter 25µM[quencher], Tau ThT inhib inconclusive (no result: PNC assembly inh)
NC(=O)COC(=O)c1cc([N+](=O)[O-])ccc1NCCO	none (no result: PNC assembly inh)

Screens from PubChem BioAssay.
